Experimental data published in PubChem BioAssay AID743060 (The Scripps Research Institute Molecular Screening Center, 2013).
“And” between values parts separate entries of the source, which are not always exact repeats. Equal entries are not always repeated.

assay: T. brucei methionyl-tRNA synthetase enzyme inhibition – biochemical, radioactivity, round 1, late-stage follow-up (AID 743060); details: purified enzyme, radiolabel aminoacylation, scintillation, 2 h; at 1 µM; stronger effect = higher value

Row | SMILES | inhibition
1 | Cc1cccc(NC(=O)C2CC(=O)n3c(nc4ccccc43)N2)c1 (stereo not given) | 3%
2 | Cc1ccc2[nH]c3nc(SCC(=O)Nc4ccc(C(F)(F)F)cc4)nnc3c2c1 | 21.3%
3 | Cn1c(CCNC(=O)c2ccc(Cl)cc2)nc2ccccc21 | 10.9%
4 | CC(C)(C)[C@@H]1C=C(C(=O)NCc2nc3ccccc3[nH]2)O[C@H](OCc2ccc(CO)cc2)C1 | 30.8%
5 | O=C1CC(SCc2nc3ccccc3[nH]2)C(=O)N1c1cccc(Cl)c1 (stereo not given) | 19.7%
6 | COc1ccc(OCC(O)CNC(=O)Nc2ccc(Cl)cc2)cc1 (stereo not given) | 28.9%
7 | O=C(NCc1nc2ccccc2[nH]1)C1=C[C@H](c2ccc(Br)cc2)C[C@H](OCCCCO)O1 | 51.6%
8 | Brc1cnc2nc(SCc3nc4ccccc4[nH]3)[nH]c2c1 | 23.7%
9 | CCc1ccc2c(c1)c1nnc(SCC(=O)Nc3ccc4c(c3)OCO4)nc1n2C | -1.63%
10 | O=C(C(=O)N1CCOCC1)c1cn(CC(=O)N2CCCc3ccccc32)c2ccccc12 | -6%
11 | COc1ccc(CCN(C(=O)c2cccc(F)c2)C2CC(=O)N(c3ccc(Br)cc3)C2=O)cc1 (stereo not given) | -5.29%
12 | CCOC(=O)N1CCC(Nc2c(Nc3ccc(F)cc3)c(=O)c2=O)CC1 | 28.4%
13 | O=C(NCCc1nc2ccccc2[nH]1)c1ccc(Cl)cc1Cl | 61.9%
14 | COc1ccc2[nH]c3nc(SCC(=O)Nc4ccc5c(c4)OCO5)nnc3c2c1 | 63.4%
15 | CC1Cc2ccccc2N1C(=O)Cn1cc(C(=O)C(=O)N2CCOCC2)c2ccccc21 (stereo not given) | -6.83%
16 | CN(CC(=O)Nc1ccc(Cl)cc1)C(=O)c1ccc(-n2cncn2)c([N+](=O)[O-])c1 | 38%
17 | O=C(Cn1cc(C(=O)C2CC2)c2ccccc21)Nc1cccc(C(F)(F)F)c1 | 3.65%
18 | O=C(CSC1CC(=O)N(c2cccc(Cl)c2)C1=O)Nc1ccc(Br)cc1 (stereo not given) | 23.7%

Row | SMILES | inhibition
19 | O=C(NNC(=O)c1cc(-c2ccc(Cl)c(Cl)c2)nc2ccccc12)Nc1ccccc1 | 59.7%
20 | O=C(NCc1nc2ccccc2[nH]1)C1=C[C@@H](c2ccccc2)C[C@@H](OCc2ccc(CO)cc2)O1 | 44.6%
21 | O=C(Cn1cc(C(=O)C(=O)N2CCCC2)c2ccccc21)Nc1ccccc1 | -5.78%
22 | O=C(CC=NOCc1ccc([N+](=O)[O-])cc1)Nc1ccc(Cl)cc1 | 28.6%
23 | O=C(NCCc1nc2ccccc2[nH]1)c1c(F)cccc1F | 2.62%
24 | CC(C)(C)[C@H]1C=C(C(=O)NCc2nc3ccccc3[nH]2)O[C@@H](OCc2ccc(CO)cc2)C1 | 21.6%
25 | CCCCCCCCCC1NC(C(=O)O)Cc2c1[nH]c1ccccc21 (stereo not given) | 64.7%
26 | CCO[C@H]1OC(C(=O)NCc2nc3ccccc3[nH]2)=C[C@@H](c2ccc(Br)cc2)[C@@H]1CCCO | 0.88%
27 | CCN(CCc1nc2ccc(C)cc2[nH]1)C(=O)c1ccc2ncccc2c1 | -4.55%
28 | O=C(NCc1nc2ccccc2[nH]1)C1=C[C@H](c2ccc(Br)cc2)C[C@H](OCc2ccc(CO)cc2)O1 | 50.3%
29 | O=C(CC=NOCc1ccc([N+](=O)[O-])cc1)Nc1ccc(Br)cc1 | 32.2%
30 | O=C(NCc1nc2ccccc2[nH]1)C1=C[C@@H](c2ccc3c(c2)OCO3)C[C@@H](OCCCCO)O1 | 50.4%
31 | Cc1ccc(NC(=O)CN(C)C(=O)CCSc2ccc(F)cc2)cc1 | -1.05%
32 | O=C(Cn1cc(C(=O)C(=O)N2CCOCC2)c2ccccc21)NCc1ccccc1 | -0.16%
33 | O=C(Nc1ccc(F)c(Cl)c1)C1CC(=O)n2c(nc3ccccc32)N1 (stereo not given) | 44.9% and 55.3%
34 | CC(C)c1nc2ccc(C(=O)N(C)CCc3nc4ccc(F)cc4[nH]3)cc2o1 | -1.99%
35 | CCN(CC)C(=O)C(=O)c1cn(CC(=O)N(CC)c2ccccc2)c2ccccc12 | -3.75%
